Experimental data from PubChem BioAssay (NCATS).
Results filed as inconclusive are left out. The source made the active and inactive calls. Calls follow the shape of the dose curve; as a rule, active = well fitted inhibition curve with a large enough effect; inconclusive = small, poorly fitted or top-dose-only effect; inactive = flat fitted curve, though single readings scatter.

What was measured:
Test in all cases: qHTS profiling for inhibitors of Plasmodium falciparum proliferation (AID 504749); also: nearly all actives have a fitted effect of over 60% in size
Details in all cases: P. falciparum in erythrocytes, SYBR Green DNA, 72 h; series mostly up to 28.7 µM
PAD = tested on: PAD
Summary of the method: (§1)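 In a 72 h erythrocytic culture (37 C, humidified, 5% CO2) at 2.5% hematocrit and 0.3% starting parasitemia, compounds were tested; SYBR Green I in detergent lysis buffer stained parasite DNA overnight.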

PC15 = tested on: PC15
Summary of the method: as §1

PC26 = tested on: PC26
Summary of the method: as §1

PC49 = tested on: PC49
Summary of the method: as §1

SC27B = tested on: SC27B
Summary of the method: as §1

TAB109 = tested on: TAB109
Summary of the method: as §1

TAB113 = tested on: TAB113
Summary of the method: as §1

TAB165 = tested on: TAB165
Summary of the method: as §1

W2 = tested on: W2
Summary of the method: as §1

Measured: Potency

CN(CCO)CC(O)Cn1cnc2c1c(=O)n(C)c(=O)n2C (stereo not drawn) (tested in a mixture with another compound)
inactive: PAD | PC15 | PC26 | PC49 | SC27B | TAB109 | TAB113 | TAB165 | W2

C=Cc1ccc(S(=O)(=O)O)cc1
inactive: PAD | PC15 | PC26 | PC49 | SC27B | TAB109 | TAB113 | TAB165 | W2

CC(C)(Oc1ccc(C2CCCc3ccccc32)cc1)C(=O)O (stereo not drawn)
inactive: PAD | PC15 | PC26 | PC49 | SC27B | TAB109 | TAB113 | TAB165 | W2

O=C(O)/C=C/c1ccccc1
inactive: PAD | PC15 | PC26 | PC49 | SC27B | TAB109 | TAB113 | TAB165 | W2

CC(C)c1nc(N(C)S(C)(=O)=O)nc(-c2ccc(F)cc2)c1/C=C/C(O)CC(O)CC(=O)O (stereo not drawn)
inactive: PAD | PC15 | PC26 | PC49 | SC27B | TAB109 | TAB113 | TAB165 | W2

CN1CCC(OC(=O)C(Oc2ccc(Cl)cc2)Oc2ccc(Cl)cc2)CC1
inactive: PAD | PC15 | PC26 | PC49 | SC27B | TAB109 | TAB113 | TAB165 | W2

C=CCN1CCCC1CNC(=O)c1cc(S(N)(=O)=O)cc(OC)c1OC (stereo not drawn)
inactive: PAD | PC15 | PC26 | PC49 | SC27B | TAB109 | TAB113 | TAB165 | W2

OCCCNc1ccccc1
inactive: PAD | PC15 | PC26 | PC49 | SC27B | TAB109 | TAB113 | TAB165 | W2

OC1OC[C@@H](O)[C@H](O)[C@@H]1O (stereo partly drawn)
inactive: PAD | PC15 | PC26 | PC49 | SC27B | TAB109 | TAB113 | TAB165 | W2

CC12CCC(C[N+](C)(CCC[N+](C)(C)C)C1)C2(C)C (stereo not drawn)
inactive: PAD | PC15 | PC26 | PC49 | SC27B | TAB109 | TAB113 | TAB165 | W2

CCCCCCOC(=O)c1cccnc1
inactive: PAD | PC15 | PC26 | PC49 | SC27B | TAB109 | TAB113 | TAB165 | W2

Cc1ccc(S(=O)(=O)NCl)cc1
inactive: PAD | PC15 | PC26 | PC49 | SC27B | TAB109 | TAB113 | TAB165 | W2

CC1(C)S[C@@H]2[C@H](NC(=O)C3(N)CCCCC3)C(=O)N2[C@H]1C(=O)O
inactive: PAD | PC15 | PC26 | PC49 | SC27B | TAB109 | TAB113 | TAB165 | W2

NC(N)=O
inactive: PAD | PC15 | PC26 | PC49 | SC27B | TAB109 | TAB113 | TAB165 | W2

CC(/C=C/C=C(\C)C(=O)O[C@@H]1O[C@H](CO[C@@H]2O[C@H](CO)[C@@H](O)[C@H](O)[C@H]2O)[C@@H](O)[C@H](O)[C@H]1O)=C\C=C\C=C(C)\C=C\C=C(/C)C(=O)O[C@@H]1O[C@H](CO[C@@H]2O[C@H](CO)[C@@H](O)[C@H](O)[C@H]2O)[C@@H](O)[C@H](O)[C@H]1O
inactive: PAD | PC15 | PC26 | PC49 | SC27B | TAB109 | TAB113 | TAB165 | W2

CCCCC[C@H](O)/C=C/[C@@H]1[C@H]2C/C(=C/CCCC(=O)O)O[C@H]2C[C@H]1O
inactive: PAD | PC15 | PC26 | PC49 | SC27B | TAB109 | TAB113 | TAB165 | W2

CC(C)CCC[C@@H](C)[C@H]1CC[C@H]2[C@@H]3CC[C@@H]4C[C@H](O)CC[C@]4(C)[C@H]3CC[C@]12C
inactive: PAD | PC15 | PC26 | PC49 | SC27B | TAB109 | TAB113 | TAB165 | W2
